Laboratory results from PubChem BioAssay (NCATS).
Results filed as inconclusive are left out. The source made the active and inactive calls. Calls come from the whole dose curve; as a rule, active = well fitted inhibition curve with a large enough effect; inconclusive = small, poorly fitted or top-dose-only effect; inactive = flat fitted curve, though single readings scatter.

How the values were obtained:
Test in all cases: qHTS profiling for inhibitors of Plasmodium falciparum proliferation (AID 504749); note: nearly all actives have a fitted effect of over 60% in size
Settings in all cases: P. falciparum in erythrocytes, SYBR Green DNA, 72 h; series mostly up to 12.8 µM
CP268 = test system: CP268
Method in brief: (§1)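 Parasite proliferation within erythrocytes, 72 h exposure. Endpoint: SYBR Green I fluorescence after overnight lysis at room temperature. Controls: 0.29 uM artemisinin, DMSO.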

CP269 = test system: CP269
Method in brief: as §1

CP286 = test system: CP286
Method in brief: as §1

CP291 = test system: CP291
Method in brief: as §1

CP297 = test system: CP297
Method in brief: as §1

CP305 = test system: CP305
Method in brief: as §1

CP315 = test system: CP315
Method in brief: as §1

CP325 = test system: CP325
Method in brief: as §1

CP329 = test system: CP329
Method in brief: as §1

CP335 = test system: CP335
Method in brief: as §1

DFO2036 = test system: DFO2036
Method in brief: as §1

DIV14 = test system: DIV14
Method in brief: as §1

DIV17 = test system: DIV17
Method in brief: as §1

DIV30 = test system: DIV30
Method in brief: as §1

Dd2 = test system: Dd2
Method in brief: as §1

ECU = test system: ECU
Method in brief: as §1

FAB9 = test system: FAB9
Method in brief: as §1

GB4 = test system: GB4
Method in brief: as §1

HB3 = test system: HB3
Method in brief: as §1

ICS = test system: ICS
Method in brief: as §1

JCK = test system: JCK
Method in brief: as §1

N140 = test system: N140
Method in brief: as §1

P93_24 = test system: P93_24
Method in brief: as §1

P94_40 = test system: P94_40
Method in brief: as §1

PAD = test system: PAD
Method in brief: as §1

PC15 = test system: PC15
Method in brief: as §1

PC26 = test system: PC26
Method in brief: as §1

PC49 = test system: PC49
Method in brief: as §1

SC27B = test system: SC27B
Method in brief: as §1

TAB109 = test system: TAB109
Method in brief: as §1

TAB113 = test system: TAB113
Method in brief: as §1

TAB165 = test system: TAB165
Method in brief: as §1

W2 = test system: W2
Method in brief: as §1

Measured: Potency

CN(C)CCc1c[nH]c2ccc(CC3COC(=O)N3)cc12 (stereo not drawn)
inactive: all assays above
